The record followed here is PubChem BioAssay.

The first experiment is described as follows: reversal of MRP1-mediated doxorubicin resistance, pilot screen, H69AR cells, doxorubicin co-treatment (AID 601). The note with it: H69AR cells + 2 uM doxorubicin, CellTiter-Glo, 72 h; measured here: viability with 2 uM doxorubicin; at 10 µM; stronger effect = lower value. In general terms: Cellular ATP, detected with luciferase, serves as a proxy for viable cell number.
Consider `Cc1cc(C)cc(-n2ccnc2SCC(=O)Nc2ccc3c(c2)OCCO3)c1`, for which the viability amounted to 91.2%.
On the same count and under the same terms, in the case of `CC(C)CNC(=O)c1ccccc1NC(=O)CN(c1ccc2c(c1)OCCO2)S(C)(=O)=O` it was 90.8%.
The same measure, in the same setting: next, `N#Cc1cnn(Cc2ccc(Cl)cc2)c1N`: 84.9%; `Cc1cc(C)c2cc(CN(CC3CCCO3)C(=O)NC3CCCCC3)c(=O)[nH]c2c1` (stereo not drawn): 75.8%; `Cc1cc2c(cc(C(=O)OCC(=O)NCc3cccs3)n2C(C)C)o1`: 52.1%.
For `CCCOc1ccccc1NC(=O)c1ccc(N)cc1`, the viability stood at 90.6%.
On the same count and under the same terms, next, `COC(=O)/C=c1\sc2ncnn2c1=O`: 82.5%.
The same measure, in the same setting: in the case of `COc1cccc(CN=CC2=C(O)CC(C)(C)CC2=O)c1OC` it was 101%; in that of `CC(=O)Nc1ccc(NC(=O)C(C)Oc2ccccc2F)cc1` (stereo not drawn), 84%.
Still for that read-out and setting: in the case of `Cc1nnc(NC(=O)CSc2nnc(-c3ccc(S(=O)(=O)N4CCCC4)cc3)n2C)s1` it was 92.6%.
For the compound `CCn1ncc(C2=NOC(C(=O)Nc3ccc4c(c3)OCO4)C2)c1C` (stereo not drawn), the viability was 93.9%.
Same read-out and setting: in the case of `COC(=O)C1=CN(C)C=C(C(=O)OC)C1c1ccc(O)c(OC)c1` it was 93.4%; in that of `COc1ccccc1-c1nc(SCc2ccccn2)n[nH]1`, 91.9%.
The same measure, in the same setting: next, `CCOC(=O)Cn1c(CN2CCOCC2)nc2c1c(=O)[nH]c(=O)n2C`: 99.5%; `O=C(O)c1ccc2noc(-c3ccccc3)c2c1`: 92.4%; `O=S(CC(O)COCc1ccc(Cl)cc1)c1ccccn1` (stereo not drawn): 91.5%.
On to `CCn1c(CCNC(=O)c2cccs2)nnc1SCC(=O)c1ccc(OC)cc1`, for which the viability came out at 103%.
On the same count and under the same terms, next, `O=C(Cn1ncc2c(=O)oc3ccccc3c21)Nc1nc2ccccc2s1`: 94.9%; `COCc1nnc(NS(=O)(=O)c2ccc(Br)cc2)s1`: 95.8%.
Still for that read-out and setting: next, `COc1ccc(S(=O)(=O)NCc2ccc(C(=O)O)cc2)cc1`: 106%; `Cc1ccc(S(=O)(=O)CC2CSc3nnc(C)c(=O)n32)cc1` (stereo not drawn): 85.4%; `Cc1occc1C(=O)Nc1cccnc1`: 94.1%.
On to `CN(C1CCCCC1)S(=O)(=O)c1ccc(S(=O)(=O)N2CCCC2)cc1`, for which the viability came to 97.7%.
On the same count and under the same terms, in the case of `Cn1cccc1Cc1nnc(SCC(=O)Nc2ccccc2F)n1CCc1ccccc1` it was 82.1%.
For `COc1ccc(C(=O)CSc2nc(C)cc(=O)[nH]2)cc1`, the viability came out at 91.4%.
As to `CCCCCC1CC(CC#CCN2CCOCC2)C(=O)O1` (stereo not drawn), the viability is 92.6%.
As to `O=C(COc1ccccc1)Nc1ccccc1N1CCN(c2ccccc2)CC1`, the viability is 82.6%.
Still for that read-out and setting: in the case of `Brc1ccc(C2=Nn3c(nnc3-c3ccncc3)SC2)cc1` it was 91.4%; in that of `Cc1nc2sc3c(c2c(=O)o1)CCC3`, 102%; in that of `Cc1ccc(S(=O)(=O)Cn2nnnc2CN(Cc2ccco2)Cc2cccs2)cc1`, 75.9%.
As for `CC(=O)NCc1ccc(C(=O)CSc2nnc(-c3ccncc3)n2Cc2ccccc2)o1`, the viability was 87.8%.
As for `CCOC(=O)c1ccc(Oc2nc(NC)nc(OC)n2)cc1`, the viability came to 98.8%.
Turning to `O=P(O)(O)C(O)C(F)(F)C(F)(F)C(F)(F)C(F)F` (stereo not drawn), the viability amounted to 98.1%.
Regarding `COc1ccc(C)cc1NC(=O)CN1CCN(S(=O)(=O)c2ccc(Cl)cc2)CC1`, the viability is 57.3%.
The same measure, in the same setting: next, `COc1ccc(OC)c2[nH]c(=O)c(CCNC(=O)CC(C)C)cc12`: 95.2%; `O=S(=O)(Cc1ccccc1)N1CCN(Cc2ccccc2)CC1`: 79.9%; `COC(=O)C1C(=O)C2=C(CC1C)NC(=O)CC2c1ccccc1` (stereo not drawn): 87.9%.
Same read-out and setting: in the case of `CC(C)CCNC(=O)C(c1ccco1)N(CC1CCCO1)C(=O)Cn1nnc2ccccc21` (stereo not drawn) it was 92.8%; in that of `CC(C)COc1ccc(-c2nnn(CC(=O)N3CCCC3)n2)cc1`, 88.9%.

Staying with this experiment, now noted: H69AR cells, CellTiter-Glo, 72 h; compound alone cytotoxicity; at 10 µM.
For the compound `Cc1cc(C)cc(-n2ccnc2SCC(=O)Nc2ccc3c(c2)OCCO3)c1`, the viability stood at 99.3%.
On the same count and under the same terms, in the case of `CC(C)CNC(=O)c1ccccc1NC(=O)CN(c1ccc2c(c1)OCCO2)S(C)(=O)=O` it was 92.3%; in that of `N#Cc1cnn(Cc2ccc(Cl)cc2)c1N`, 95.4%; in that of `Cc1cc(C)c2cc(CN(CC3CCCO3)C(=O)NC3CCCCC3)c(=O)[nH]c2c1` (stereo not drawn), 73.4%.
For `Cc1cc2c(cc(C(=O)OCC(=O)NCc3cccs3)n2C(C)C)o1`, the viability stood at 21.7%.
Turning to `CCCOc1ccccc1NC(=O)c1ccc(N)cc1`, the viability stood at 98.2%.
In the case of `COC(=O)/C=c1\sc2ncnn2c1=O`, the viability worked out at 78.7%.
Same read-out and setting: in the case of `COc1cccc(CN=CC2=C(O)CC(C)(C)CC2=O)c1OC` it was 100%.
Still for that read-out and setting: next, `CC(=O)Nc1ccc(NC(=O)C(C)Oc2ccccc2F)cc1` (stereo not drawn): 103%; `Cc1nnc(NC(=O)CSc2nnc(-c3ccc(S(=O)(=O)N4CCCC4)cc3)n2C)s1`: 99%.
Consider `CCn1ncc(C2=NOC(C(=O)Nc3ccc4c(c3)OCO4)C2)c1C` (stereo not drawn), for which the viability is 94.8%.
The same measure, in the same setting: in the case of `COC(=O)C1=CN(C)C=C(C(=O)OC)C1c1ccc(O)c(OC)c1` it was 100%; in that of `COc1ccccc1-c1nc(SCc2ccccn2)n[nH]1`, 97.2%.
The same measure, in the same setting: in the case of `CCOC(=O)Cn1c(CN2CCOCC2)nc2c1c(=O)[nH]c(=O)n2C` it was 99.7%; in that of `O=C(O)c1ccc2noc(-c3ccccc3)c2c1`, 97.8%.
On the same count and under the same terms, next, `O=S(CC(O)COCc1ccc(Cl)cc1)c1ccccn1` (stereo not drawn): 93%.
Consider `CCn1c(CCNC(=O)c2cccs2)nnc1SCC(=O)c1ccc(OC)cc1`, for which the viability came to 97.4%.
Turning to `O=C(Cn1ncc2c(=O)oc3ccccc3c21)Nc1nc2ccccc2s1`, the viability came out at 102%.
The same measure, in the same setting: next, `COCc1nnc(NS(=O)(=O)c2ccc(Br)cc2)s1`: 91.3%; `COc1ccc(S(=O)(=O)NCc2ccc(C(=O)O)cc2)cc1`: 95.8%.
The same measure, in the same setting: in the case of `Cc1ccc(S(=O)(=O)CC2CSc3nnc(C)c(=O)n32)cc1` (stereo not drawn) it was 88%; in that of `Cc1occc1C(=O)Nc1cccnc1`, 97.7%; in that of `CN(C1CCCCC1)S(=O)(=O)c1ccc(S(=O)(=O)N2CCCC2)cc1`, 78.5%.
As for `Cn1cccc1Cc1nnc(SCC(=O)Nc2ccccc2F)n1CCc1ccccc1`, the viability was 83.7%.
The same measure, in the same setting: in the case of `COc1ccc(C(=O)CSc2nc(C)cc(=O)[nH]2)cc1` it was 101%.
On the same count and under the same terms, next, `CCCCCC1CC(CC#CCN2CCOCC2)C(=O)O1` (stereo not drawn): 93.8%.
In the case of `O=C(COc1ccccc1)Nc1ccccc1N1CCN(c2ccccc2)CC1`, the viability came out at 84.2%.
Still for that read-out and setting: in the case of `Brc1ccc(C2=Nn3c(nnc3-c3ccncc3)SC2)cc1` it was 77.1%; in that of `Cc1nc2sc3c(c2c(=O)o1)CCC3`, 88.1%; in that of `Cc1ccc(S(=O)(=O)Cn2nnnc2CN(Cc2ccco2)Cc2cccs2)cc1`, 80.6%.
For `CC(=O)NCc1ccc(C(=O)CSc2nnc(-c3ccncc3)n2Cc2ccccc2)o1`, the viability turned out to be 97.1%.
Same read-out and setting: next, `CCOC(=O)c1ccc(Oc2nc(NC)nc(OC)n2)cc1`: 104%; `O=P(O)(O)C(O)C(F)(F)C(F)(F)C(F)(F)C(F)F` (stereo not drawn): 92.5%.
Same read-out and setting: next, `COc1ccc(C)cc1NC(=O)CN1CCN(S(=O)(=O)c2ccc(Cl)cc2)CC1`: 82.6%; `COc1ccc(OC)c2[nH]c(=O)c(CCNC(=O)CC(C)C)cc12`: 100%; `O=S(=O)(Cc1ccccc1)N1CCN(Cc2ccccc2)CC1`: 95.5%.
Take `COC(=O)C1C(=O)C2=C(CC1C)NC(=O)CC2c1ccccc1` (stereo not drawn): the viability stood at 103%.
On the same count and under the same terms, in the case of `CC(C)CCNC(=O)C(c1ccco1)N(CC1CCCO1)C(=O)Cn1nnc2ccccc21` (stereo not drawn) it was 94.4%; in that of `CC(C)COc1ccc(-c2nnn(CC(=O)N3CCCC3)n2)cc1`, 104%.

Broadly, the viability is a read-out of living cells in per cent, often relative to untreated cells.
